From PubChem BioAssay (NCATS) come the findings set out here.

For test [1], the target named is Calcium and integrin-binding protein 1 (Homo sapiens) (UniProt Q99828). Briefly: Primary qHTS for Identification of Calcium Integrin Binding Protein 1 (CIB1) Competitor (AID 1508620).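 Note: GST tagged CIB1 binding a fluorescein labelled alphaIIb integrin peptide tracer; top concentration of the series differs between compounds; % is set by controls: 0 for no effect and ±100 for the full control effect.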 The gist of the method:
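CIB1-GST (1 uM final) and compound incubated 15 min at room temperature before adding FITC-alphaIIb peptide tracer (100 nM final). Competition for binding read by fluorescence polarization (ex 480, em 540) after another 15 min at room temperature.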
(In general: qHTS replaces the single test concentration by a dilution series.)

A short description of test [2]: Primary qHTS for small molecule stabilizers of the endoplasmic reticulum resident proteome: Secreted ER Calcium Modulated Protein (SERCaMP) assay (AID 1508630). Note: % is set by controls: 0 for no effect and ±100 for the full control effect. In short, it runs like this:
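The SH-SY5Y reporter protocol was run at 3 concentrations up to 38.3 uM (primary) or 11 concentrations (follow-up): 16 h compound, 100 nM thapsigargin for 4 h, then extracellular luciferase luminescence.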

The nature of test [3]: A High-Content qHTS Against Drug Library for the Identification of Small Molecules that Inhibit DYT1 Early Onset Primary Dystonia-Associated Cell Pathology (AID 1645839; calls by dose curve). The gist of the method:
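High-content imaging quantified EGFP-TorsinA mislocalization in HEK293-derived cells inducibly expressing DYT1 mutant torsinA, after 48 h exposure to compound given together with tetracycline induction. Cell count served as a toxicity channel alongside %pathology.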

In test [4] the target is Cytochrome P450 2D6 (Homo sapiens) (UniProt P10635). Briefly: Cytochrome P450 family 2 subfamily D member 6 (CYP2D6) small molecule antagonists: luciferase biochemical (cell-free) qHTS assay (AID 1645840; active = well fitted curve in the direction sought with a large enough effect in the repeat runs; an effect the other way counts as inactive or inconclusive; note: nearly all actives have a fitted effect of over 55% in size; note: potency is the fitted concentration of half-maximal effect). In short, it runs like this: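 P450-Glo CYP2D6 system: proluciferin substrate converted by enzyme to luciferin, read by luminescence proportional to activity. Enzyme-substrate mix with compound 10 min at room temperature, then NADPH regeneration 1 h before detection reagent.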
Cytochrome P450 2D6 (Homo sapiens), sequence (P10635 whole entry, looked up): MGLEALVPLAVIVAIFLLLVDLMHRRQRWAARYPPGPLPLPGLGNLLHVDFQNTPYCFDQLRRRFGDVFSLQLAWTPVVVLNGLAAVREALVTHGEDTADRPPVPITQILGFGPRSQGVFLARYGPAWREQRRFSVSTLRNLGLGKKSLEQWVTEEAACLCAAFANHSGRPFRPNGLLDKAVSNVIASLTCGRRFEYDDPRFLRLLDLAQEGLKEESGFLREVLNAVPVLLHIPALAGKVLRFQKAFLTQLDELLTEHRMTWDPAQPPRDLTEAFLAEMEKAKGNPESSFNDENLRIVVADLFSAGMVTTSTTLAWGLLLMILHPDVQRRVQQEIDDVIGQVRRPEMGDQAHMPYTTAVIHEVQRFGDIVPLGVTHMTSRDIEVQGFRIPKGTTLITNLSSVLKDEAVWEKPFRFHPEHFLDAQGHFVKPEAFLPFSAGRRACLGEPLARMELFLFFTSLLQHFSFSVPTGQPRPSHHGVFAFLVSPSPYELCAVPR

Test [5] addresses Cytochrome P450 2C9 (Homo sapiens) (UniProt P11712). Briefly: Cytochrome P450 family 2 subfamily C member 9 (CYP2C9) small molecule antagonists: luciferase biochemical (cell-free) qHTS assay (AID 1645842; active = well fitted curve in the direction sought with a large enough effect in the repeat runs; an effect the other way counts as inactive or inconclusive; note: nearly all actives have a fitted effect of over 55% in size; note: potency is the fitted concentration of half-maximal effect). The gist of the method:
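P450-Glo CYP2C9 system: proluciferin substrate with enzyme in mix containing 0.4% BSA, 10 min at room temperature, then NADPH regeneration solution added and incubated 1 h at 37C. Detection reagent stopped reaction; luminescence read after 20 min as RLU.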

Test [6] is described as follows: Cytotoxicity counterscreen for inhibitors of SARS-CoV-2 cell entry (AID 1645845; calls by dose curve; note: nearly all actives have a fitted effect of over 50% in size). In short, it runs like this: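 ATP-content luminescence (ATPLite 1step, 15 min RT) read after 48 h compound exposure of Expi293F cells stably expressing human ACE2; normalized to cells-only wells and media-only wells.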
For orientation: A counterscreen serves to expose hits that act by an unwanted route or on another target.

The nature of test [7]: Primary qHTS to identify inhibitors of SARS-CoV-2 cell entry (AID 1645846; calls by dose curve; note: nearly all actives have a fitted effect of over 45% in size). Particulars: activity change, negative = inhibition: at 57.1 µM (top of the series) unless noted. In short, it runs like this: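 HEK293 cells stably expressing human ACE2, pre-treated 1 h with compound, then infected with MLV particles pseudotyped with Wuhan-Hu-1 spike (C-terminal 19-aa truncation). Luciferase luminescence after 48 h at 37 °C, normalised to spike PP and bald PP.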

The nature of test [8]: Primary qHTS for inhibitors of nuclear receptor binding SET domain protein 2 (NSD2) in an isogenic RCH-ACV NSD2 p.E1099K mutant (9B) (AID 1645876). Note: % is set by controls: 0 for no effect and ±100 for the full control effect; nearly all actives have a fitted effect of over 70% in size.
Test [9] can be described thus: Primary qHTS for inhibitors of nuclear receptor binding SET domain protein 2 (NSD2) in an RCH-ACV wild type WT cells (2C) (AID 1645877). Note: nearly all actives have a fitted effect of over 70% in size.
For test [10], the target named is Cytochrome P450 3A4 (Homo sapiens) (UniProt P08684). Nature of the test: Cytochrome P450 family 3 subfamily A member 4 (CYP3A4) small molecule antagonists: luciferase qHTS assay (AID 1645841; active = well fitted curve in the direction sought with a large enough effect in the repeat runs; an effect the other way counts as inactive or inconclusive; note: nearly all actives have a fitted effect of over 45% in size). In short, it runs like this: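 Luminescent CYP3A4 activity readout: compounds plus enzyme-substrate mix 10 min at room temperature, reaction started with NADPH regenerating system for 1 h, stopped with detection reagent, read after 20 min. Ketoconazole served as control.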
Cytochrome P450 3A4 (Homo sapiens), sequence (P08684 whole entry, looked up): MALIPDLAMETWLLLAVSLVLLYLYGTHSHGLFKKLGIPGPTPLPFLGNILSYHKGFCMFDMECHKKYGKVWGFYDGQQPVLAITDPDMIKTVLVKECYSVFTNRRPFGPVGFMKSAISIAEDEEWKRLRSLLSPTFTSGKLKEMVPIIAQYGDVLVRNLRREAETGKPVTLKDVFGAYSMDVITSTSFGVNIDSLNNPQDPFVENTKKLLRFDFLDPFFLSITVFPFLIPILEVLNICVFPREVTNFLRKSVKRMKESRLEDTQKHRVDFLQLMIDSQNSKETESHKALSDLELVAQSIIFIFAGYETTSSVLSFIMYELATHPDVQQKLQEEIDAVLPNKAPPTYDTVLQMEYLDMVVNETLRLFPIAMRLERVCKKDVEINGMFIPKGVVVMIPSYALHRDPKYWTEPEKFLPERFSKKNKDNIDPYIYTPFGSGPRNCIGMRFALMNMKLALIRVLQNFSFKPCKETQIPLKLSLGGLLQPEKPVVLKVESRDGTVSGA

A short description of test [11]: Counterscreen qHTS for small molecule stabilizers of the endoplasmic reticulum resident proteome: GLuc-NoTag assay (AID 1508627).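 Note: 0% = thapsigargin alone and -100% = DMSO vehicle control.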 In short, it runs like this: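 Counterscreen line: SH-SY5Y-GLuc-NoTag cells, treated with compound 19 hr before a 4 hr, 100 nM thapsigargin calcium depletion. Secreted Gaussia luciferase in the medium was measured by luminescence after coelenterazine was added (0.07x final), with cells unlysed.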

A short description of test [12]: Cell Viability qHTS for small molecule stabilizers of the endoplasmic reticulum resident proteome (AID 1508629).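 Note: human SH-SY5Y neuroblastoma cells carrying the GLuc-SERCaMP reporter; compound exposure about 46 h in total before the viability read; % is set by controls: 0 for no effect and ±100 for the full control effect.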 Particulars: cell viability counter-screen, 100 nM thapsigargin for final 4 h.
Test [13] is described as follows: Confirmatory qHTS for small molecule stabilizers of the endoplasmic reticulum resident proteome: Secreted ER Calcium Modulated Protein (SERCaMP) assay (AID 1508628). Note: % is set by controls: 0 for no effect and ±100 for the full control effect; nearly all actives have a fitted effect of over 40% in size. The gist of the method:
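Reporter secretion upon ER calcium depletion (100 nM thapsigargin, 4 h, 37C) is measured as medium luminescence with coelenterazine, after 16 h compound pretreatment of SH-SY5Y-GLuc-SERCaMP cells; primary at three concentrations up to 38.3 uM, follow-up at 11 (up to 76.6 uM).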

For test [14], the target named is Calcium and integrin-binding protein 1 (Homo sapiens) (UniProt Q99828). Nature of the test: Validation qHTS for Identification of Calcium Integrin Binding protein 1 (CIB1) Competitor (AID 1508618). Note: % is set by controls: 0 for no effect and ±100 for the full control effect. The gist of the method:
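CIB1-GST (1 uM final) in 5 mM HEPES pH 7.4, 125 mM NaCl, 5 mM CaCl2, 0.01% Tween20 was preincubated 15 min at room temperature with compound (up to 114 uM), then FITC-alphaIIb peptide (100 nM) added for 15 min; fluorescence polarization read.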

Test [15] has as its target Papain (Carica papaya) (UniProt P00784). Nature of the test: Primary qHTS assay for inhibitors of the protease papain (AID 1645873).

SMILES strings stand for the structures. Records with an inconclusive call do not appear. Active and inactive are the calls of the source. Unless noted, calls come from the whole dose curve; as a rule, active = well fitted curve in the direction sought with a large enough effect; inconclusive = small, poorly fitted or top-dose-only effect, or another doubt; inactive = no such curve, though single readings can be large; an effect the other way counts as inactive or inconclusive.

Cytochrome P450 2C9 (Homo sapiens), sequence (P11712 whole entry, looked up): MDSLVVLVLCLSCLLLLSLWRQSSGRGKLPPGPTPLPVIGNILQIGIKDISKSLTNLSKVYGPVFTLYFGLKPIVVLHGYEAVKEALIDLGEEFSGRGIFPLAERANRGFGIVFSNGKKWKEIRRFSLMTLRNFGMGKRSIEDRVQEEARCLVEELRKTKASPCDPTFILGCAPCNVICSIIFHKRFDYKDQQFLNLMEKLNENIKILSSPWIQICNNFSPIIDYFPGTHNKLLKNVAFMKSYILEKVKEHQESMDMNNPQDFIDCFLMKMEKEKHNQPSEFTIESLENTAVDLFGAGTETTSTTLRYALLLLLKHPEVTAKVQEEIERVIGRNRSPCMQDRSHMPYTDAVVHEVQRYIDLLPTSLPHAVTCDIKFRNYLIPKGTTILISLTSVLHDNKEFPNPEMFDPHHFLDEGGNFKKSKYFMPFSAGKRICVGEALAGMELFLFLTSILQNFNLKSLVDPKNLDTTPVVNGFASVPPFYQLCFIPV
Calcium and integrin-binding protein 1 (Homo sapiens), sequence (Q99828 whole entry, looked up): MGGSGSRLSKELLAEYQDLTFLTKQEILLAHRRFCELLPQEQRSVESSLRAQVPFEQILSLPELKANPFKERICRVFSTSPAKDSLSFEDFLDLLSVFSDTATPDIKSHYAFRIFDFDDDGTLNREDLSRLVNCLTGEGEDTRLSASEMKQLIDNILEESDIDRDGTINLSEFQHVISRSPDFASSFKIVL
Papain (Carica papaya), sequence (P00784 whole entry, looked up): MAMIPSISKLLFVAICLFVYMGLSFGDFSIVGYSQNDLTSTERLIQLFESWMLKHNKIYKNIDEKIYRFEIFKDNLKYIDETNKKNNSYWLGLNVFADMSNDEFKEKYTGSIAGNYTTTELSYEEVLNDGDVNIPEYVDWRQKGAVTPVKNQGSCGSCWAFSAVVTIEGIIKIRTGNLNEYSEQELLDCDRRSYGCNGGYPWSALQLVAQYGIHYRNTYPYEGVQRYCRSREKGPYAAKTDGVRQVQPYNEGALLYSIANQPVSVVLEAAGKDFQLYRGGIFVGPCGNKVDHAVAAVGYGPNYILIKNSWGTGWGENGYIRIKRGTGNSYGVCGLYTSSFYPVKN

As for `CC(C)(C)OC(=O)c1ncn2c1[C@@H]1CCCN1C(=O)c1c(Br)cccc1-2`, the Potency result in test [1] and in [4] was “inactive” throughout. For the same molecule, the outcome in [2] and in test [3] was inactive. The Potency in [5] is 4.36 µM (active).
Consider `CCCCCCCCC(=O)NCc1ccc(O)c(OC)c1`, for which the Potency result in test [1], in test [6], in test [8] and in test [9] was “inactive” in each case. The outcome in test [2] and in test [3] was inactive. Besides, the Potency in test [4] is 13.8 µM (active); in test [5] it was 0.692 µM (active). This molecule registered an activity change, negative = inhibition in test [7] of 4.35%.
Turning to `CNC(C)Cc1ccc2c(c1)OCO2` (configuration not stated), the Potency result in test [1] and in [5] was “inactive” throughout. For the same molecule, the result in test [2] and in [3] was inactive. Moreover, in [4], the Potency is 0.693 µM (active).
Turning to `CN(C)CCc1c[nH]c2ccccc12`, the Potency entry in [1], in [10], in [5], in test [8] and in test [9] was “inactive” in each case. Besides, the result in test [2] and in [3] was inactive. Moreover, the Potency in [4] is 62.8 µM (active).
Regarding `CC(Cc1ccccc1)NCCCCl` (configuration not stated), the Potency entry in test [1], in test [5] and in test [6] was “inactive” each time. Also, the outcome in test [2] and in test [3] was inactive. For the same molecule, the Potency in [4] is 1.23 µM (active).
Take `CN1C2CCC(C)(C)C1CC(OC(=O)C(O)(c1cccs1)c1cccs1)C2` (configuration not stated): the Potency result in test [1], in [11], in test [5] and in test [6] was “inactive” each time. Also, in test [12], the max response is -12.1% (inactive). Moreover, in [4], the Potency was 13.8 µM (active).
Take `NC(=O)OCCCc1ccccc1`: the Potency entry in test [1], in [11], in test [13], in test [4], in test [10] and in test [5] was “inactive” throughout. For the same molecule, the Potency result in [6], in test [7], in test [8] and in test [9] was “inactive” each time. Moreover, the max response in test [12] was 1.15% (inactive). Moreover, in test [3], the molecule was called inactive.
Take `CC1=C2[C@H]3OC(=O)[C@@H](C)[C@@H]3CC[C@@]2(C)C=CC1=O`: the Potency entry in test [1], in [4], in [5], in [6], in test [8] and in [9] was “inactive” throughout. Further, the outcome in test [2] and in test [3] was inactive. This molecule displayed an activity change, negative = inhibition in test [7] of 2.07%.
`CCC(=O)OC1(c2ccccc2)CCN(C)CC1`: the Potency entry in [1], in test [11], in test [5] and in test [8] was “inactive” in each case. For the same molecule, the outcome in [3] was inactive. The Potency in test [4] is 37.5 µM (active).
On to `O=C(O)Cc1ccccc1`, for which the Potency result in test [1], in test [5], in test [6], in test [7] and in test [8] was “inactive” in each case. The result in [2] and in [3] was inactive. Further, in test [4], the Potency was 15.5 µM (active).
With `COC(=O)C1=CCCN(C)C1`, the outcome in test [14], in test [2], in [3] and in test [15] was inactive. Further, the Potency result in [1], in test [4], in [5] and in test [8] was “inactive” in each case.
`C[C@H]1C(=O)O[C@@H]2CCN3CC=C(COC(=O)[C@](C)(O)[C@]1(C)O)[C@H]23`: the Potency result in [1], in test [4] and in test [5] was “inactive” in each case. In addition, the result in [2] and in [3] was inactive.
